Test results as given in PubChem BioAssay (Tox21).
Records with an inconclusive call do not appear. Where a call stands in place of a potency, no number is given. The source made the active and inactive calls. The call rests on the fitted dose curve.

biological target: 5-hydroxytryptamine receptor 2A (Homo sapiens) (UniProt P28223); experiment: 5-hydroxytryptamine receptor 2A (HTR2A) small molecule antagonists, cell-based qHTS assay (AID 1963586); conditions: HTR2A-CHO cells, DOI-induced calcium flux, fluorescence; series mostly up to 61.5 µM; further: nearly all actives have a fitted effect of over 45% in size
Excerpt: National Center for Advancing Translational Sciences [NCATS]
Division of Preclinical Innovation [DPI]
U.S. Environmental Protection Agency [EPA]
National Institutes of Environmental Health Sciences [NIEHS]
National Toxicology Program [NTP]
U.S. Food and Drug Administration [FDA]
The HTR2A receptor is a subtype of the 5-HT2 receptor that belongs to the serotonin receptor family and is a G protein-coupled receptor (GPCR). The HTR2A-CHO cell line stably expressing human 5-hydroxytryptamine receptor 2A (HTR2A) can be used for screening antagonists of interactions between 5-HT2 and its ligands. The HTR2A-CHO calcium flux assay is a homogeneous fluorescence-based assay for detecting the intracellular calcium level using FDSS kinetic plate reader system.
Tox21 Assay Protocol Summary:
HTR2A-CHO cells were dispensed at 2000 cells/3uL/well in 1536-well black-clear bottom plates using a Multidrop Dispenser. After the assay plates were incubated at a 37 C/5% CO2 incubator for 18 h, 3 uL of Dye Loading Buffer was transferred to the assay plate by a Flying Reagent Dispenser. The assay plates were incubated at 37 C for 1h. For antagonist mode, 23 nL of compounds dissolved in DMSO, positive controls or DMSO only was transferred to the assay plate by a pin tool. After 5 min incubation at room temperature, 1.5 uL of 4-Iodo-2,5-dimethoxy-alpha-methylbenzeneethanamine hydrochloride (DOI) at 4nM was added to each well. The fluorescence intensity in the plates was measured using FDSS 7000EX kinetic plate reader for 3 min at 1 sec intervals.
Potency means the concentration at half of the fitted maximal effect.

Sequence of 5-hydroxytryptamine receptor 2A (Homo sapiens) (P28223 whole entry, looked up): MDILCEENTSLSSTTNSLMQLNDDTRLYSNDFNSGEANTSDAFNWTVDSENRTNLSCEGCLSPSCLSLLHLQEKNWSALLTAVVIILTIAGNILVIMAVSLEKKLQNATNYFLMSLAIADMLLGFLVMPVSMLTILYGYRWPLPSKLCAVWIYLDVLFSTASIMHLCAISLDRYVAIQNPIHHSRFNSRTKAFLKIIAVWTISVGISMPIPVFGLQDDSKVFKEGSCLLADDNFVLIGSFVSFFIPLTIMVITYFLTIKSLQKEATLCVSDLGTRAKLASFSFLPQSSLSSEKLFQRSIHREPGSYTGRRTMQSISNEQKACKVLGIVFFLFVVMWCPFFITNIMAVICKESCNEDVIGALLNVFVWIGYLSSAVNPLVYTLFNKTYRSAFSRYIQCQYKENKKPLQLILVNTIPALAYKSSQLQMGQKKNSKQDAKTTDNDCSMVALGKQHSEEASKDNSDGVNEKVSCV

SMILES	Potency
CCCCCCCCCCCCCCCCn1cc[n+](C)c1	inactive
CN1CCC(N(Cc2ccccc2)c2ccccc2)CC1	2590 nM (active)
CCCCCCn1cc[n+](C)c1	inactive
CCN(CC)c1ccccc1	inactive
COP(=S)(OC)SCn1nnc2ccccc2c1=O	inactive
COP(=S)(OC)Oc1ccc(SC)c(C)c1	inactive
O=C/C=C/c1ccco1	inactive
N#Cc1ccccc1Cl	inactive
CC[n+]1ccccc1	inactive
Nc1ccc(Br)cc1	inactive
C[C@]12CCC(=O)C(O)=C1CC[C@@H]1[C@@H]2CC[C@]2(C)C(=O)CC[C@@H]12	inactive
BrCC(Br)c1ccccc1 (stereo not given)	inactive
CNC(=O)Oc1cccc2c1OC(C)(C)O2	inactive
O=C(CCl)c1ccccc1	inactive
C[N+](C)(C)C	inactive
CCCCC(CC)C(=O)Cl (stereo not given)	inactive
CCC(C)C(C)(COC(N)=O)COC(N)=O (stereo not given)	inactive
[Cd+2].[Cl-].[Cl-]	inactive
CNC(=O)Oc1ccccc1C1OCCO1	inactive
CNc1cnn(-c2cccc(C(F)(F)F)c2)c(=O)c1Cl	inactive

SMILES	Potency
NCCOS(=O)(=O)O	inactive
C=CCOCC1CO1 (stereo not given)	inactive
CCCCn1cc[n+](C)c1C	inactive
O=S(=O)(O)C(F)(F)C(F)(F)C(F)(F)C(F)(F)C(F)(F)C(F)(F)C(F)(F)C(F)(F)F	inactive
ClCCN1CCCC1	inactive
CCCCCCCCOC(=O)c1ccccc1C(=O)OCCCCCCCC	inactive
N#CCCCl	inactive
[N-]=[N+]=[N-]	inactive
C[C@]12CCC(=O)C=C1CC[C@@H]1[C@@H]2CC[C@]2(C)C(=O)CC[C@@H]12	inactive
CCCCCCCCCCCCCCCC[N+](C)(C)C	inactive
Clc1ccc(Cl)c(Cl)c1	inactive
CC(=[OH+])/C=C(/C)[O-].CC(=[OH+])/C=C(\C)[O-].CC(=[OH+])/C=C(\C)[O-].[Fe]	inactive
CS(=O)(=O)NC(=O)c1cc(Oc2ccc(C(F)(F)F)cc2Cl)ccc1[N+](=O)[O-]	inactive
c1cc2c3c(cccc3c1)CC2	inactive
O=C(NC(=O)c1c(F)cccc1F)Nc1cc(Cl)c(OC(F)(F)C(F)C(F)(F)F)cc1Cl (stereo not given)	inactive
O=C(CBr)c1ccc(O)cc1	inactive
Cc1cc(Cl)ccc1OCCCC(=O)O	inactive
CCC(C)Cl (stereo not given)	inactive
CCOP(=S)(OCC)Oc1nc(Cl)c(Cl)cc1Cl	inactive
CCOP(=S)(OCC)OP(=S)(OCC)OCC	inactive
